Source: PubChem BioAssay
Shown are actives, neighbours in structure and some others; about 1.6% of the full set was active somewhere.
KCNQ2 enhance: potentiators of rat KCNQ2 potassium channel; O88943; CHO-K1 KCNQ2, FluxOR thallium flux fluorescence; hits give high values; B-score at 10 µM; 310,000 compounds, 0.54% hits;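 active means fluorescence ratio B-score at least 3 SD of library B-scores, with initial fluorescence B-score within 3 of them, cut at about 5.3 in these data; same plate scores as AID 2156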;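 further: B-score of peak minus minimum over baseline fluorescence ratio after K+ and Tl+ stimulus; positive B-score means potentiation of KCNQ2 with more thallium influx and brighter signal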
Target sequence (O88943 whole entry, looked up): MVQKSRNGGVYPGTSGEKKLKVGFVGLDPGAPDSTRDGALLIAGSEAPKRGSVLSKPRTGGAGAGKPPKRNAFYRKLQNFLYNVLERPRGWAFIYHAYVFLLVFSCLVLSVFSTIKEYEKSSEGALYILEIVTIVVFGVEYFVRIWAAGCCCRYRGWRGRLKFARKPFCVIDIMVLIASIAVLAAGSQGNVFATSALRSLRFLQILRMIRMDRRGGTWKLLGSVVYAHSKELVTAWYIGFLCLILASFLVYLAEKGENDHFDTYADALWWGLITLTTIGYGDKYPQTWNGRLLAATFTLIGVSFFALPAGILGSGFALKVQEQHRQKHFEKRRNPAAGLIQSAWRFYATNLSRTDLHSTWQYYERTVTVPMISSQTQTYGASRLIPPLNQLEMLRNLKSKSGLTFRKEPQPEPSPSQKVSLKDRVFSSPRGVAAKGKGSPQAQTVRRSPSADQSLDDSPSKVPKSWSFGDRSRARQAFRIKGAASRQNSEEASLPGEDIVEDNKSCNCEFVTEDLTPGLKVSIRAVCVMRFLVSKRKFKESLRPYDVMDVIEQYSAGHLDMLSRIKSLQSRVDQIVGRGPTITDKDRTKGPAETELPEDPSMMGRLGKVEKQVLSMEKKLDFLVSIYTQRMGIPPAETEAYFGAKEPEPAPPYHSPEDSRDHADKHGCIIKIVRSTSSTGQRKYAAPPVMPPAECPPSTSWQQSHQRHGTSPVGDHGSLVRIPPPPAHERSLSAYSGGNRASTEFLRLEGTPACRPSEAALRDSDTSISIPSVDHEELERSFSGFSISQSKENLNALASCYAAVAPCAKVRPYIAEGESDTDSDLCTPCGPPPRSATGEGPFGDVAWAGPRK
KCNQ2 block: KCNQ2 (rat) channel inhibition; CHO-K1 KCNQ2, FluxOR thallium flux, 20 min; hits give low values; B-score at 10 µM; 310,000 compounds, 1.1% hits; AID 2156;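 active means fluorescence ratio B-score at most minus 3 library SDs, with starting brightness B-score within 2 library SDs, cut at about -5.5 in these data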
KCNQ2 inh conf: confirmation of rat KCNQ2 potassium channel inhibitors; shares compounds with KCNQ2 block; KCNQ2-expressing cells, thallium flux, inhibition; hits give low values; activity change, negative = inhibition, % at 10 µM; 1,000 compounds, 57% hits
KCNQ1 spec: human KCNQ1 activity in KCNQ2 inhibitor specificity screen; shares compounds with KCNQ2 block; KCNQ1-expressing cells, FluxOR thallium flux fluorescence; hits give low values; activity change, negative = inhibition, % at 10 µM; 1,000 compounds, 15% hits;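 active means activity change at least 3 SD of negative controls below their mean in both duplicate wells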;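 further: CHO cells stably transfected with KCNQ1 and depolarized by potassium stimulus; peak minus minimum fluorescence over baseline after thallium addition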
CHO Tl ctr: activity in parental CHO cells lacking KCNQ2. activity change, % at 10 µM. 1,000 compounds, 14% hits. thallium flux counter-screen; hits give low values. shares compounds with KCNQ2 block
KCNQ2 inh confirm: rat KCNQ2 inhibition confirmed by electrophysiology; calls only at 10 µM; 550 compounds, 49% hits; shares compounds with KCNQ2 block; KCNQ2-expressing cells, automated patch clamp current; AID 588531
Of the large screens only hits and unclear results are named; the others gave an inactive call (follow-up assays come after a bar, where shown). Unless noted, how the calls were made is not given here.

CCOCCn1c(=O)c2c(nc3n2CC(C)CN3Cc2ccccc2)n(C)c1=O (centres undefined)	none (no result: KCNQ2 enhance)
O=C(COc1ccc2ccccc2c1)N1c2ccccc2Sc2ccccc21	KCNQ2 block -8.87 | KCNQ2 inh conf -27.5% | KCNQ1 spec inactive | CHO Tl ctr inactive | KCNQ2 inh confirm inactive
CC(C)C(=O)N1CCN(c2ccccc2NC(=S)NC(=O)c2ccco2)CC1	none
COc1ccc(C(=O)NCC(=O)OCC(=O)Nc2ccc(C)c(S(=O)(=O)N(C)C)c2)cc1OC	none
Cc1ccc(NS(=O)(=O)c2cccc(C(=O)N(C)Cc3cccs3)c2)cc1	none (no result: KCNQ2 enhance)
COc1cccc(OCCCCSc2ncccn2)c1	none (no result: KCNQ2 enhance)
Cc1cc2oc(=O)cc(Cn3ccnc3)c2cc1Cl	none (no result: KCNQ2 enhance)
Cc1ccc(S(=O)(=O)N(C)C)cc1NC(=O)C(C)OC(=O)/C=C/c1cccs1 (centres undefined)	none (no result: KCNQ2 enhance)
O=C(CN(C(=O)CNC(=O)c1ccco1)c1ccccc1F)NC1CCCCC1	none
COc1ccccc1N1CCN(C2=Nc3cccc4cccc2c34)CC1	KCNQ2 block -9 | KCNQ2 inh conf -34% | KCNQ1 spec inactive | CHO Tl ctr inactive | KCNQ2 inh confirm active
CN(CCOc1ccccc1)S(=O)(=O)c1ccc2oc3ccccc3c2c1	KCNQ2 block -7.8 | KCNQ2 inh conf -16.5% | KCNQ1 spec inactive | CHO Tl ctr inactive | KCNQ2 inh confirm inactive
CN(C)c1ccc(/C=C(/NC(=O)c2ccccc2Cl)C(=O)NCCN2CCOCC2)cc1	none
CCOc1ccc2c(c1)-c1c(ssc1=S)C(C)(C)N2C	KCNQ2 block -7 | KCNQ2 inh conf inactive | KCNQ1 spec inactive | CHO Tl ctr inactive
COc1ccc(C(CC(=O)c2ccc(C)cc2)Nc2ccc([N+](=O)[O-])cc2)cc1 (centres undefined)	KCNQ2 block -6.9 | KCNQ2 inh conf -42% | KCNQ1 spec -33% | CHO Tl ctr -26% | KCNQ2 inh confirm inactive
Cc1cnc(NC(=O)c2cc3ccccc3o2)s1	none
COc1cc2c(cc1OC)C(c1ccc(-c3ccc(Cl)cc3Cl)o1)=NCC2	none (no result: KCNQ2 enhance)
Cc1cccc(CSC2=NCCN2S(=O)(=O)c2ccc(F)cc2)c1	none (no result: KCNQ2 enhance)
CC1=NN(C(=O)COc2ccccc2C)C(O)(c2ccc(Cl)cc2)C1 (centres undefined)	KCNQ2 block -8.12 | KCNQ2 inh conf -24.0% | KCNQ1 spec inactive | CHO Tl ctr inactive | KCNQ2 inh confirm active
COc1ccccc1N1CCN(Cc2cc(=O)c(OCC#N)co2)CC1	none (no result: KCNQ2 enhance)
Clc1ccccc1C(c1ccccc1)(c1ccccc1)n1ccnc1	KCNQ2 block -7.6 | KCNQ2 inh conf -36% | KCNQ1 spec -30% | CHO Tl ctr -24% | KCNQ2 inh confirm inactive
CCOC(=O)C(NC(C)=O)C(=O)Nc1ccc(C(C)(C)C)cc1 (centres undefined)	none (no result: KCNQ2 enhance)
Cc1ccc(C(=O)C(OC(=O)CN2C(=O)c3ccccc3C2=O)c2ccccc2)cc1 (centres undefined)	none
COc1ccc2oc(C(=O)OCC(=O)c3ccc4c(c3)OCCO4)c(C)c2c1	none (no result: KCNQ2 enhance)
O=C(COc1ccccc1)NNC(=O)COc1ccc([N+](=O)[O-])cc1	none
O=C(Oc1ccc(Br)cc1C(=S)N1CCOCC1)c1ccccc1	none (no result: KCNQ2 enhance)
CC(=O)c1cnn(-c2ccccc2)c1C	none
Cc1cccc(-c2noc(CN(C)S(=O)(=O)c3cc(Cl)ccc3Cl)n2)c1	KCNQ2 block -11 | KCNQ2 inh conf inactive | KCNQ1 spec inactive | CHO Tl ctr inactive
CC(CCc1ccccc1)NC(=O)c1ccc(F)cc1 (centres undefined)	none
CC1CCN(C(=O)c2cc3nc(-c4ccccc4)cc(-c4ccccc4)n3n2)CC1	KCNQ2 block -7.8 | KCNQ2 inh conf -35% | KCNQ1 spec inactive | CHO Tl ctr inactive | KCNQ2 inh confirm inactive
C=CCC1(CC=C)CCCN1C(=O)c1cc(COc2cccc(C(F)(F)F)c2)on1	KCNQ2 block -9.5 | KCNQ2 inh conf -34% | KCNQ1 spec -30% | CHO Tl ctr -28% | KCNQ2 inh confirm active
COc1cccc(/C=C2\SC(=S)N(N3CCOCC3)C2=O)c1OC	KCNQ2 block -8.6 | KCNQ2 inh conf -34% | KCNQ1 spec inactive | CHO Tl ctr inactive | KCNQ2 inh confirm inactive
O=C(COC(=O)C1CCN(c2ccc(C(F)(F)F)cn2)CC1)Nc1ccc(Cl)cc1	none
COCCN(C(=O)Cc1cccs1)C(C(=O)NCc1ccc(OC)cc1)c1ccc(C(C)C)cc1 (centres undefined)	KCNQ2 block -8.6 | KCNQ2 inh conf -35% | KCNQ1 spec inactive | CHO Tl ctr inactive | KCNQ2 inh confirm active
c1ccc(Cn2nnnc2C(c2ccccc2)N2CCN(c3nc4ccccc4s3)CC2)cc1 (centres undefined)	KCNQ2 block -7.9 | KCNQ2 inh conf -37% | KCNQ1 spec inactive | CHO Tl ctr inactive | KCNQ2 inh confirm inactive
CN(Cc1nc(-c2ccc(Cl)cc2)no1)C(=O)CCN1C(=O)[C@H]2CC=CC[C@H]2C1=O	none
O=c1c2ccccc2[nH]c(=S)n1CCN1CCCCC1	none
CCOc1ccccc1OCCCC(=O)N(CC)CC(=O)Nc1ccc(NC(C)=O)cc1	none
CCN(CC)CCCNC1CCS(=O)(=O)C1 (centres undefined)	KCNQ2 block -6.7 | KCNQ2 inh conf inactive | KCNQ1 spec inactive | CHO Tl ctr inactive
CCN1CCN(C(=O)C(C)Nc2cc(Cl)c(OC)cc2OC)CC1 (centres undefined)	none (no result: KCNQ2 enhance)
COc1ccc(OC)c(C(=O)NC(CC(N)=O)c2ccc(NCCN3CCCCC3)c([N+](=O)[O-])c2)c1 (centres undefined)	none
Cc1cccc(N(C)S(=O)(=O)c2c(C)[nH]c(C)c2C(=O)N2CCCC2)c1	none (no result: KCNQ2 enhance)
CCn1c(SCc2ccc(C#N)cc2)nnc1-c1cccc(Cl)c1	none (no result: KCNQ2 enhance)
Cc1ccccc1C(=O)NC(=S)NCCC1=CCCCC1	none
COc1ccc(OCC(=O)Nn2c(-c3ccc(C)cc3)nc3ccccc3c2=O)cc1	none (no result: KCNQ2 enhance)
Cc1ccn2c(/C=N/OCc3ccc(F)cc3)c(-c3ccc(Cl)cc3)nc2c1	KCNQ2 block -9 | KCNQ2 inh conf -26% | KCNQ1 spec inactive | CHO Tl ctr inactive | KCNQ2 inh confirm active
CN1CCN(Cn2cc(/C=C/C(=O)c3ccccc3)c3ccccc32)CC1	KCNQ2 block -9.2 | KCNQ2 inh conf -34% | KCNQ1 spec inactive | CHO Tl ctr inactive | KCNQ2 inh confirm active
CCOC(=O)C(=O)Nc1ncc(Cl)s1	none (no result: KCNQ2 enhance)
O=C(/C=C/c1cccc(F)c1)N(c1ccccn1)C1CCCCC1	none (no result: KCNQ2 enhance)
Cc1ccc(-c2cc(C(F)(F)F)n3nc(C(=O)NCCCn4ccnc4)cc3n2)cc1C	none
CCN(Cc1ccccc1)C(=O)CCc1nnc(CCCc2ccccc2)o1	KCNQ2 block -10.2 | KCNQ2 inh conf -26.0% | KCNQ1 spec inactive | CHO Tl ctr inactive | KCNQ2 inh confirm active
CC(NC(=O)/C(C#N)=C/c1ccc(Cl)c([N+](=O)[O-])c1)c1ccccc1 (centres undefined)	KCNQ2 block -11 | KCNQ2 inh conf -26% | KCNQ1 spec inactive | CHO Tl ctr inactive | KCNQ2 inh confirm inactive
Cc1cccc(C)c1OC1(c2ccccc2)OC(=O)c2ccccc21 (centres undefined)	KCNQ2 block -8.6 | KCNQ2 inh conf inactive | KCNQ1 spec inactive | CHO Tl ctr inactive
O=C(Cc1c(F)cccc1Cl)NNC(=S)Nc1ccc(S(=O)(=O)Nc2ncccn2)cc1	none
O=c1c2ccccc2nc(SCc2ccc([N+](=O)[O-])cc2)n1-c1ccccc1	none (no result: KCNQ2 enhance)
